For twelve compounds, growth results are on record in PubChem BioAssay (NCI).

SMILES strings stand for the structures. The panel holds about 83,000 compounds, 20% with a hit somewhere; the sample as a whole holds those more often.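 The test compound was applied at a single concentration to cells in 96-well plates for 48 hours, and percent growth was recorded.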 Unmarked numbers belong to inactive results. Activity calls are given as the source filed them. The calls were made as follows: active = growth percent below 10; inactive = the rest.

Experiment in all cases: NCI-60 one-dose screen, 48 h (100 = growth as untreated, 0 = no growth, -100 = all killed)
Details in all cases: 10 µM unless noted

The subject of assay [1] is DU-145 prostate.
Assay [2] deals with K-562 leukemia.
Assay [3] has as its system MALME-3M melanoma.
In assay [4] the test system is MDA-MB-231 breast.
Assay [5] concerns RXF 393 renal.
The test system of assay [6] is SF-268 CNS.
For assay [7], the system named is SF-295 CNS.
Assay [8] has as its system SF-539 CNS.
Assay [9] has as its system UACC-257 melanoma.
For assay [10], the system named is M14 melanoma.
The subject of assay [11] is HCT-15 colon.
The test system of assay [12] is HT29 colon.
The subject of assay [13] is SNB-75 CNS.
Assay [14] relates to SNB-19 CNS.
The subject of assay [15] is PC-3 prostate.
The subject of assay [16] is SK-MEL-5 melanoma.
Assay [17] has as its system UACC-62 melanoma.
Assay [18] deals with LOX IMVI melanoma.
Assay [19] relates to SK-MEL-28 melanoma.

Consider `Cc1nc2ncnc(Cl)c2[nH]1`, for which the growth in assay [1] is 106%; in assay [2], 97.3%; in assay [3] it was 106%; in assay [4] it was 103%; in assay [5], 112%; in assay [6], 103%. For the same compound, the growth in assay [7] is 107%; in assay [8], 103%; in [9] it was 91.1%; in assay [10], 88.8%; in assay [11], 100%; in assay [12], 80.9%. Further, the growth in assay [13] was 89.1%; in [14], 99.7%; in [15], 90.5%; in assay [16], 104%; in assay [17] it was 100%; in [18], 97.5%. Further, in assay [19], the growth was 115%.
With `Cn1cc(-c2nonc2-c2c[nH]c3ccc(Br)cc23)c2cc(Br)ccc21`, the growth in [1] was 23.2%; in assay [2], 7.65% (active); in assay [3], 39.9%; in assay [4], 31.9%; in assay [5] it was 18.2%; in [6], 37.8%. The growth in [7] is 22.4%; in assay [8] it was 46%; in assay [9], 66.8%; in assay [10], 42.7%; in assay [11], 28.2%; in assay [12], 20.6%. Besides, the growth in assay [13] is -11.2% (active); in assay [14], 42.8%; in assay [15], 43.4%; in assay [16], 70.3%; in [17], 53.9%; in [18], 24.8%. In addition, the growth in [19] is 59.4%.
In the case of `O=C(Nc1ccc(NC(=O)c2cc(=O)[nH]c3ccccc23)cc1)Nc1cccc(C(F)(F)F)c1`, the growth in [1] was 76.2%; in assay [2], 53%; in assay [3] it was 31.7%; in [4], 26.7%; in assay [5], 108%; in [6], 50.7%. Moreover, the growth is 74.5% in assay [7]; 50.1% in assay [8]; 80.5% in assay [9]; 69.9% in [10]; 95.3% in assay [11]; 67.8% in assay [12]. Moreover, the growth in assay [13] was 58.5%; in assay [14], 23.8%; in assay [15], 69.8%; in assay [16] it was 69.9%; in assay [17], 68%; in [18] it was 21%. Also, in assay [19], the growth is 63.6%.
For the compound `CC(C)n1cnc2c(=S)nc[nH]c21`, the growth in assay [1] was 111%; in assay [2], 69.9%; in assay [3] it was 156%; in [4], 118%; in [5], 121%; in assay [6], 101%. In addition, the growth in assay [7] is 90.1%; in [8], 99.6%; in assay [9] it was 120%; in [10], 109%; in [11], 102%; in [12], 118%. For the same compound, the growth in assay [13] was 117%; in assay [14], 107%; in [15] it was 98.7%; in assay [16] it was 103%; in assay [17], 110%; in assay [18], 93.7%. In assay [19], the growth is 131%.
Take `COc1ccc(-c2nc3c(c(-c4ccccc4)nn3-c3ccccc3)c(-c3ccc(N4CCN(C)CC4)cc3)c2C#N)cc1`: the growth is 92.9% in assay [1]; 8.47% (active) in [2]; 94.6% in [3]; 97.9% in [4]; 76% in assay [5]; 105% in assay [6]. For the same compound, the growth in assay [7] was 107%; in assay [8], 95.7%; in [9], 95.5%; in [10] it was 104%; in [11], 56.2%; in [12], 80.5%. Also, the growth in assay [13] was 106%; in assay [14], 95.2%; in assay [15], 94.3%; in [16], 97.8%; in assay [17] it was 100%; in assay [18], 69.2%. Further, the growth in assay [19] is 97.5%.
`CSc1nc2sc3c(c2c(=O)n1-c1ccc([N+](=O)[O-])cc1)CCCCC3`: the growth in assay [1] was 99%; in assay [2] it was 94.1%; in assay [3], 91.4%; in assay [4], 75.3%; in assay [5], 84.1%; in assay [6], 98.7%. For the same compound, the growth in [7] was 68.8%; in assay [8], 95.3%; in assay [9], 91.2%; in assay [10], 94.9%; in [11], 94.6%; in assay [12], 92.6%. Further, the growth was 89.7% in [13]; 86% in assay [14]; 85.5% in assay [15]; 96.4% in assay [16]; 87.1% in [17]; 94.7% in assay [18]. Moreover, in assay [19], the growth was 105%.
In the case of `Cc1ccc(NC(=S)NNC(=S)NNc2ccccc2)cc1C`, the growth in [1] was 77.9%; in assay [2] it was 8.18% (active); in assay [3], 102%; in assay [4], 104%; in assay [5], 96.3%; in assay [6], 55.1%. In addition, the growth in assay [7] was 109%; in assay [8], 103%; in assay [9], 98.6%; in [10], 115%; in [11], 103%; in assay [12], 104%. In addition, the growth in assay [13] is 107%; in assay [14] it was 106%; in [15], 55.7%; in assay [16], 95.7%; in [17], 104%; in assay [18], 106%. Further, in assay [19], the growth is 115%.
Regarding `CCOC(=O)c1c(NC(=O)c2ccc(C(C)C)cc2)sc2c(CN(C)C)c(O)ccc12`, the growth in assay [1] is 78.2%; in assay [2], -31.3% (active); in assay [3] it was -45.5% (active); in assay [4], 58.4%; in assay [5], 44.2%; in assay [6] it was 91.4%. Also, the growth was 4.37% (active) in assay [7]; 75% in assay [8]; 67.3% in [9]; -64% (active) in assay [10]; -49.2% (active) in assay [11]; 27% in assay [12]. Also, the growth in assay [13] is 98.5%; in assay [14], 57.8%; in assay [15], 96.1%; in assay [16] it was 80.7%; in assay [17] it was 53.8%; in [18] it was -83.3% (active). The growth in assay [19] was -14.9% (active).
As to `CN(C)C1CCN(Cc2ccc(NC(=O)c3cncc(C#Cc4cnc(N)c5ncccc45)c3)cc2C(F)(F)F)CC1`, the growth in [1] was 64.1%; in assay [2], 1.29% (active); in [3], -63.1% (active); in assay [4], 2.48% (active); in [5], 19.4%; in [6], 81.3%. Besides, the growth in assay [7] is 93.9%; in [8] it was 59.6%; in assay [9], 15.5%; in [10], -73.6% (active); in assay [11], 53.2%; in assay [12], 19.3%. In addition, the growth was 127% in assay [13]; 97.8% in assay [14]; 80.6% in [15]; 50.6% in assay [16]; 91.5% in [17]; 63.7% in assay [18]. Also, in [19], the growth is -53.9% (active).
Take `CCN1C(=O)N(CC)C2C1NN=c1s/c(=C\c3cccc([N+](=O)[O-])c3)c(=O)n12` (stereo not drawn): the growth is 8.55% (active) in assay [1]; 10.5% in [2]; 47.4% in assay [3]; 12.4% in [4]; 31.4% in assay [5]; 54% in [6]. In addition, the growth in assay [7] is 15%; in assay [8], -4.28% (active); in [9] it was 59.7%; in [10], 12.2%; in assay [11] it was 11.6%; in assay [12], 5.6% (active). In addition, the growth was 22% in assay [13]; 31.5% in assay [14]; 33.7% in assay [15]; -5.71% (active) in assay [16]; 32.5% in [17]; 16.7% in assay [18]. The growth in [19] is 61.4%.
On to `CCN(CC)c1ccc(/C=C/C(=O)c2ccc(Nc3nc(Nc4ccccc4)nc(Nc4ccccc4)n3)cc2)cc1`, for which the growth is 51.6% in assay [1]; 22.5% in [2]; 43.2% in assay [3]; 52.8% in assay [4]; 10.6% in assay [5]; 62.1% in assay [6]. For the same compound, the growth in assay [7] is 1.72% (active); in [8], 61.2%; in assay [9], 73.1%; in [10] it was 54.1%; in [11], 32.4%; in assay [12], 49.8%. For the same compound, the growth in assay [13] was 26.8%; in assay [14], 67.5%; in assay [15], 34.1%; in assay [16] it was 40.7%; in [17] it was 54.8%; in assay [18], 40.3%. Also, in assay [19], the growth was 65.6%.
As for `COc1cc(OC)cc(C2=C3CC[C@@H]4[C@H](CC[C@]5(C)C(=O)CC[C@@H]45)C3=CC3C(O)c4cccnc4N4C(=O)COC234)c1` (stereo partly drawn), the growth was 110% in [1]; 92.7% in assay [2]; 103% in assay [3]; 97.8% in assay [4]; 107% in assay [5]; 92.8% in [6]. Besides, the growth is 97.6% in [7]; 102% in [8]; 98.1% in assay [9]; 104% in [10]; 100% in assay [11]; 104% in assay [12]. Also, the growth was 72.9% in assay [13]; 92% in assay [14]; 94.7% in assay [15]; 98.1% in [16]; 94.1% in assay [17]; 95.9% in [18]. Further, the growth in assay [19] is 115%.
